For 39 compounds, percent growth results are on record in the supplement of paper PMC5940239.

Values without a mark were called inactive.

The subject of this assay is Madurella mycetomatis MM55. As to the kind of experiment: percent growth relative to solvent control; higher = less inhibition, active = 20 or less. To be noted: 100 µM; 7 days.
Take `CN1CCN(CCCOc2ncc(Nc3ncc(-c4ccc(C(F)(F)F)c(F)c4)nc3C(N)=O)cn2)CC1`: the percent growth is -0.0728% (active). As for `COc1cccc(-c2nc3c(N4CCCC4)cccc3n2CC2CCCN2)n1` (centres undefined), the percent growth is -0.727% (active). Then `COC(=O)c1ccc(F)cc1NS(=O)(=O)c1cccc(-c2cnn(Cc3ccccc3)c2)c1`, with 118%; and `CC[P](CC)(CC)=[Au][S][C@H]1O[C@@H](COC(C)=O)[C@H](OC(C)=O)[C@@H](OC(C)=O)[C@@H]1OC(C)=O`, with 3.51% (active).

Regarding `c1ccc(Oc2ccc(-c3cc(CN4CCOCC4)[nH]n3)cc2)cc1`, the percent growth is 3.77% (active). Then `O=C(CCC1CCCCC1)Nc1cccc(-c2nnc(-c3ccco3)o2)c1`, with 96.1%. As to `Cc1nn2c(=O)c3c([nH]c2c1-c1ccc(Cl)cc1)CCCC3`, the percent growth is 89.2%. Regarding `c1coc(CNc2nc(N3CCCCC3)nc3ccccc23)c1`, the percent growth was 1.16% (active). Consider `N#CCN(CCCCN1CCN(c2ccc(F)cc2)CC1)C(=O)OCc1ccccc1`, for which the percent growth was 1.57% (active). The value for `COc1ccc(OC)c(NCc2ccc3nc(N)nc(N)c3c2Cl)c1` was -0.467% (active). For `Cc1ccc(NC(=O)c2nc[nH]c2C(=O)Nc2nc3ccccc3[nH]2)c(C)c1`, the percent growth is 147%. As to `COc1cc(CN2CCC3(C=Cc4ccccc43)CC2)cc2c1OCO2`, the percent growth is 4.12% (active). The value for `CN1CCN(c2nccc3[nH]c(-c4cccc(F)c4)cc23)CC1` was 3.26% (active); that for `Cc1ccc2nc(Cl)c(CNCc3cccs3)cc2c1` was -0.463% (active); that for `O[C@@H](c1cc(C(F)(F)F)nc2c(C(F)(F)F)cccc12)[C@H]1CCCCN1` was -1.36% (active). With `COCC(C)NC(=O)CSc1ncnc2sc(-c3ccccc3)cc12` (centres undefined), the percent growth is 64.9%. `OCc1ccc(-c2cncc(Nc3cccc(Cl)c3)c2)cc1`: the percent growth was 7.76% (active).

On to `Nc1ccc2ncnc(Nc3ccc(OCc4cccc(F)c4)c(Cl)c3)c2c1`, for which the percent growth was 92.1%. As to `C[C@H](c1ccc2c(c1)CCCC2)N(C)c1ncc2c(N)nc(N)nc2n1`, the percent growth is -2.94% (active). The value for `CC(C)(C)n1nc(-c2ccccc2)c2c(N)ncnc21` was 10.4% (active). The value for `Cc1cc(OCC(=O)NCc2ccccc2)c2cc(Br)ccc2n1` was 15.1% (active); that for `CCOc1ccc2cc(-c3nn(C(C)(C)C)c(N)c3C(N)=O)cnc2c1` was 98.2%; that for `CC(Oc1cccc(Cl)c1)C(=O)Nc1ccc2oc(-c3ccncc3)nc2c1` (centres undefined) was 51.2%. Turning to `COC(=O)c1c(NC(=O)c2c(F)c(F)c(F)c(F)c2F)sc2c1CCCCC2`, the percent growth was 85.5%. With `COc1ccc(C2(C(=O)Nc3ccc(Br)cc3)CCCC2)cc1`, the percent growth is 56.2%.

Regarding `CCCn1nnc(NC(=O)COc2ccc(C3CCCCC3)cc2)n1`, the percent growth was 2.18% (active). On to `CS(=O)(=O)Cc1nc2ccccc2oc1=O`, for which the percent growth is 87.9%. Regarding `N#Cc1ccc(-c2ccc(OCC(N)=O)cc2)cc1`, the percent growth is 96.5%. As to `Nc1nc2ccc(-c3cncc(Oc4ccc(F)cc4)c3)cc2[nH]1`, the percent growth is -2.72% (active).

Take `CCOc1ccc2cc(-c3nn(CC4CCN(C)CC4)c4ncnc(N)c34)ccc2c1`: the percent growth is -3.52% (active).

As to `CCOc1ccccc1C(=O)Nc1cccc(-c2nc3ncccn3c2C)c1`, the percent growth was 97.2%. As to `CCC(=O)Nc1ccccc1C(=O)Nc1ccccn1`, the percent growth was 62.5%. For the compound `CCCCc1ccc(C(=O)Nc2nccc3ccccc23)nc1`, the percent growth was -1.16% (active). In the case of `c1ccc(Oc2ccc(-c3cc(C4CCOCC4)[nH]n3)cc2)cc1`, the percent growth is 4.02% (active). `Oc1c(I)cc(I)c2cccnc12`: the percent growth is -2.46% (active). Regarding `O=C(NC1CC1)c1ccc(N2CCC(Cc3ccccc3)CC2)nc1`, the percent growth is 104%.

In the case of `Cc1ncc(-c2ccnc(Nc3ccc(S(C)(=O)=O)cc3)n2)n1C(C)C`, the percent growth was 6.23% (active). The value for `CC(=O)NCC1CN(c2ccc(-c3ccc(CO)cc3)c(F)c2)C(=O)O1` (centres undefined) was 112%.

Turning to `CC(C)(C)n1nc(Cc2ccc(F)c(Cl)c2)c2c(N)ncnc21`, the percent growth was 1.18% (active).
